# About 79,000 compounds went through this panel and 15% of them were active in at least one assay; those are over-represented in the sample as a whole. A number with no mark means an inactive call. Activity calls are given as the source filed them. No stated cut-off is given here; in the data, active means growth inhibition above about 70%; inactive means the rest.
# How the values were obtained:
# [1] = NCI Yeast Anticancer Drug Screen. Data for the rad52 strain (AID 147);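 further: 0% = growth of vehicle-treated control cultures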; settings: S. cerevisiae rad52 mutant growth inhibition, active compounds read high
# How it was run: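 Vehicle-treated cultures served as the reference for growth inhibition of compound-exposed yeast bearing a DNA repair mutation.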
# [2] = NCI Yeast Anticancer Drug Screen. Data for the wt1 strain (AID 149);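 further: 0% = growth of vehicle-treated wt1 cultures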; settings: S. cerevisiae wt1 strain (SPY 50644) growth inhibition, active compounds read high
# How it was run: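 Vehicle-normalised growth inhibition; strain wt1; compound exposure.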
# [3] = NCI Yeast Anticancer Drug Screen. Data for the rad50EPP+ strain (AID 151);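 further: 0% = growth of vehicle-treated control cultures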; settings: S. cerevisiae rad50 mutant strain, active compounds read high
# How it was run: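 In this screen, rad50EPP+ yeast were exposed to compounds. Growth inhibition was scored against vehicle-treated controls.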
# [4] = NCI Yeast Anticancer Drug Screen. Data for the mgt1 strain (AID 153); settings: S. cerevisiae mgt1 mutant growth inhibition, active compounds read high
# How it was run: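 mgt1 strain exposed; growth vs vehicle control recorded as inhibition.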
# [5] = NCI Yeast Anticancer Drug Screen. Data for the rad50 strain (AID 155);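 further: 0% = growth of vehicle-only cultures of the same strain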; settings: S. cerevisiae rad50 strain growth inhibition, active compounds read high
# How it was run: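 A DNA repair-deficient yeast mutant serves as the test organism; compound-induced growth inhibition is calculated against vehicle-treated cells.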
# [6] = NCI Yeast Anticancer Drug Screen. Data for the rad14 strain (AID 159);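 further: 0% = growth of vehicle-treated control cultures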; settings: S. cerevisiae rad14 strain growth inhibition, active compounds read high
# How it was run: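 Vehicle-treated cultures served as the baseline for growth inhibition of a DNA repair-mutant yeast strain exposed to each compound.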
# [7] = NCI Yeast Anticancer Drug Screen. Data for the sgs1 mgt1 strain (AID 161);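 further: 0% = growth of cultures given vehicle only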; settings: S. cerevisiae sgs1 mgt1 strain, active compounds read high
# How it was run: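 Genetically altered yeast, compound exposure, growth inhibition relative to vehicle.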
# [8] = NCI Yeast Anticancer Drug Screen. Data for the CLN2oe strain (AID 163);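 further: 0% = growth of vehicle-only control cultures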; settings: S. cerevisiae CLN2oe strain, active compounds read high
# How it was run: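 Inhibition relative to vehicle-treated yeast is reported. Cells: strain with genetic alteration in cell-cycle control, grown with compound.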
# [9] = NCI Yeast Anticancer Drug Screen. Data for the cln2 rad14 strain (AID 165);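 further: 0% = growth equal to vehicle treated cultures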; settings: S. cerevisiae cln2 rad14 strain, active compounds read high
# How it was run: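 Each compound was tested on cln2 rad14 yeast. Inhibition of growth was calculated against vehicle-exposed controls.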
# [10] = NCI Yeast Anticancer Drug Screen. Data for the bub3 strain (AID 167); settings: S. cerevisiae bub3 mutant strain, active compounds read high
# How it was run: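 Inhibition values come from growth of compound-treated mutant yeast normalised to vehicle-treated controls.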
# [11] = NCI Yeast Anticancer Drug Screen. Data for the wt2 strain (AID 169);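 further: 0% = growth of vehicle-treated yeast cultures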; settings: S. cerevisiae wt2 strain growth inhibition, active compounds read high
# How it was run: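 Inhibition of yeast growth was determined after compound treatment, normalised to controls receiving only vehicle.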
# [12] = NCI Yeast Anticancer Drug Screen. Data for the mlh1 strain (AID 171);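 further: 0% = growth of vehicle-treated control cultures of the same strain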; settings: S. cerevisiae mlh1 strain growth inhibition, active compounds read high
# How it was run: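 Vehicle-normalised growth inhibition of a repair- or checkpoint-altered yeast strain following compound treatment.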
# [13] = NCI Yeast Anticancer Drug Screen. Data for the sgs1 strain (AID 173);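 further: 0% = growth of vehicle-only control cultures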; settings: S. cerevisiae sgs1 mutant, active compounds read high
# How it was run: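 Screen format: yeast with repair or checkpoint alterations, compound exposure, growth read relative to vehicle.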
# [14] = NCI Yeast Anticancer Drug Screen. Data for the mlh1 rad18 strain (AID 175); settings: S. cerevisiae mlh1 rad18 strain growth inhibition, active compounds read high
# How it was run: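 Vehicle-treated cultures served as the reference for growth inhibition in a yeast strain carrying DNA damage repair alterations exposed to each compound.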
# [15] = NCI Yeast Anticancer Drug Screen. Data for the rad18 strain (AID 177); settings: S. cerevisiae rad18 mutant growth inhibition, active compounds read high
# How it was run: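 Test articles were incubated with altered yeast defective in DNA damage repair. Results are given as inhibition of growth versus vehicle.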
# [16] = NCI Yeast Anticancer Drug Screen. Data for the mec2-1 strain (AID 157); settings: S. cerevisiae mec2-1 strain, active compounds read high
# How it was run: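 Vehicle-treated cultures served as reference for growth inhibition of compound-exposed mec2-1 yeast.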
# [17] = at 5.0 µM (retest, dose inferred, filed as 0.5)
# [18] = at 50.0 µM (retest, dose inferred, filed as 5.0)
smiles,measurement,setting,value
COC(=O)C1=C(C)NC(C)=C(C(=O)OCCCN2CCC(c3ccccc3)(c3ccccc3)CC2)C1c1cccc([N+](=O)[O-])c1 (stereo not drawn),growth inhibition,[1]; at 1.2 µM,-8%
same,growth inhibition,[1]; at 3.7 µM,2%
same,growth inhibition,[1]; at 11.0 µM,97% (active)
same,growth inhibition,[1]; at 33.0 µM,97% (active)
same,growth inhibition,[1]; at 100.0 µM,88% (active)
same,growth inhibition,[2]; at 1.2 µM,-3%
same,growth inhibition,[2]; at 3.7 µM,-5%
same,growth inhibition,[2]; at 11.0 µM,69%
same,growth inhibition,[2]; at 33.0 µM,98% (active)
same,growth inhibition,[2]; at 100.0 µM,94% (active)
same,growth inhibition,[3]; at 1.2 µM,66%
same,growth inhibition,[3]; at 3.7 µM,86% (active)
same,growth inhibition,[3]; at 11.0 µM,88% (active)
same,growth inhibition,[3]; at 33.0 µM,92% (active)
same,growth inhibition,[3]; at 100.0 µM,82% (active)
same,growth inhibition,[4]; at 1.2 µM,-5%
same,growth inhibition,[4]; at 3.7 µM,22%
same,growth inhibition,[4]; at 11.0 µM,98% (active)
same,growth inhibition,[4]; at 33.0 µM,98% (active)
same,growth inhibition,[4]; at 100.0 µM,93% (active)
same,growth inhibition,[5]; at 1.2 µM,1%
same,growth inhibition,[5]; at 3.7 µM,48%
same,growth inhibition,[5]; [17],37%
same,growth inhibition,[5]; at 11.0 µM,97% (active)
same,growth inhibition,[5]; at 33.0 µM,95% (active)
same,growth inhibition,[5]; [18],99% (active)
same,growth inhibition,[5]; at 50.0 µM,94.5% (active)
same,growth inhibition,[5]; at 100.0 µM,84% (active)
same,growth inhibition,[6]; at 1.2 µM,20%
same,growth inhibition,[6]; at 3.7 µM,76% (active)
same,growth inhibition,[6]; at 11.0 µM,99% (active)
same,growth inhibition,[6]; at 33.0 µM,98% (active)
same,growth inhibition,[6]; at 100.0 µM,89% (active)
same,growth inhibition,[7]; [17],50%
same,growth inhibition,[7]; [18],98% (active)
same,growth inhibition,[7]; at 50.0 µM,94% (active)
same,growth inhibition,[8]; at 1.2 µM,-3%
same,growth inhibition,[8]; at 3.7 µM,21%
same,growth inhibition,[8]; at 11.0 µM,96% (active)
same,growth inhibition,[8]; at 33.0 µM,98% (active)
same,growth inhibition,[8]; at 100.0 µM,84% (active)
same,growth inhibition,[9]; [17],14%
same,growth inhibition,[9]; [18],98% (active)
same,growth inhibition,[9]; at 50.0 µM,94.2% (active)
same,growth inhibition,[10]; at 1.2 µM,11%
same,growth inhibition,[10]; at 3.7 µM,16%
same,growth inhibition,[10]; [17],42%
same,growth inhibition,[10]; at 11.0 µM,83% (active)
same,growth inhibition,[10]; at 33.0 µM,98% (active)
same,growth inhibition,[10]; [18],97% (active)
same,growth inhibition,[10]; at 50.0 µM,97% (active)
same,growth inhibition,[10]; at 100.0 µM,90% (active)
same,growth inhibition,[11]; at 1.2 µM,-4%
same,growth inhibition,[11]; at 3.7 µM,25%
same,growth inhibition,[11]; at 11.0 µM,98% (active)
same,growth inhibition,[11]; at 33.0 µM,97% (active)
same,growth inhibition,[11]; at 100.0 µM,91% (active)
same,growth inhibition,[12]; at 1.2 µM,1%
same,growth inhibition,[12]; at 3.7 µM,51%
same,growth inhibition,[12]; at 11.0 µM,98% (active)
same,growth inhibition,[12]; at 33.0 µM,98% (active)
same,growth inhibition,[12]; at 100.0 µM,92% (active)
same,growth inhibition,[13]; at 1.2 µM,-3%
same,growth inhibition,[13]; at 3.7 µM,23%
same,growth inhibition,[13]; at 11.0 µM,97% (active)
same,growth inhibition,[13]; at 33.0 µM,98% (active)
same,growth inhibition,[13]; at 100.0 µM,91% (active)
same,growth inhibition,[14]; [17],74% (active)
same,growth inhibition,[14]; [18],98% (active)
same,growth inhibition,[14]; at 50.0 µM,92.7% (active)
same,growth inhibition,[15]; at 1.2 µM,-7%
same,growth inhibition,[15]; at 3.7 µM,9%
same,growth inhibition,[15]; at 11.0 µM,94% (active)
same,growth inhibition,[15]; at 33.0 µM,97% (active)
same,growth inhibition,[15]; at 100.0 µM,88% (active)
Cc1cccc2c(C(O)CBr)cc(-c3ccc(Cl)cc3)nc12 (stereo not drawn),growth inhibition,[1]; at 1.2 µM,0%
same,growth inhibition,[1]; at 3.7 µM,20%
same,growth inhibition,[1]; at 11.0 µM,98% (active)
same,growth inhibition,[1]; at 33.0 µM,96% (active)
same,growth inhibition,[1]; at 100.0 µM,87% (active)
same,growth inhibition,[2]; at 1.2 µM,-3%
same,growth inhibition,[2]; at 3.7 µM,-5%
same,growth inhibition,[2]; at 11.0 µM,98% (active)
same,growth inhibition,[2]; at 33.0 µM,97% (active)
same,growth inhibition,[2]; at 100.0 µM,91% (active)
same,growth inhibition,[3]; at 1.2 µM,1%
same,growth inhibition,[3]; at 3.7 µM,10%
same,growth inhibition,[3]; at 11.0 µM,32%
same,growth inhibition,[3]; at 33.0 µM,40%
same,growth inhibition,[3]; at 100.0 µM,54%
same,growth inhibition,[5]; at 1.2 µM,0%
same,growth inhibition,[5]; at 3.7 µM,11%
same,growth inhibition,[5]; [17],3%
same,growth inhibition,[5]; at 11.0 µM,98% (active)
same,growth inhibition,[5]; at 33.0 µM,96% (active)
same,growth inhibition,[5]; [18],93% (active)
same,growth inhibition,[5]; at 50.0 µM,93.8% (active)
same,growth inhibition,[5]; at 100.0 µM,88% (active)
same,growth inhibition,[16]; at 1.2 µM,0%
same,growth inhibition,[16]; at 3.7 µM,4%
same,growth inhibition,[16]; [17],1%
same,growth inhibition,[16]; at 11.0 µM,99% (active)
same,growth inhibition,[16]; at 33.0 µM,97% (active)
same,growth inhibition,[16]; [18],96% (active)
same,growth inhibition,[16]; at 50.0 µM,96.1% (active)
same,growth inhibition,[16]; at 100.0 µM,51%
same,growth inhibition,[6]; at 1.2 µM,-4%
same,growth inhibition,[6]; at 3.7 µM,3%
same,growth inhibition,[6]; at 11.0 µM,99% (active)
same,growth inhibition,[6]; at 33.0 µM,97% (active)
same,growth inhibition,[6]; at 100.0 µM,88% (active)
same,growth inhibition,[7]; [17],3%
same,growth inhibition,[7]; [18],95% (active)
same,growth inhibition,[7]; at 50.0 µM,95.7% (active)
same,growth inhibition,[8]; at 1.2 µM,-2%
same,growth inhibition,[8]; at 3.7 µM,-3%
same,growth inhibition,[8]; at 11.0 µM,98% (active)
same,growth inhibition,[8]; at 33.0 µM,96% (active)
same,growth inhibition,[8]; at 100.0 µM,51%
same,growth inhibition,[9]; [17],-10%
same,growth inhibition,[9]; [18],95% (active)
same,growth inhibition,[9]; at 50.0 µM,92.8% (active)
same,growth inhibition,[10]; at 1.2 µM,0%
same,growth inhibition,[10]; at 3.7 µM,8%
same,growth inhibition,[10]; [17],-1%
same,growth inhibition,[10]; at 11.0 µM,98% (active)
same,growth inhibition,[10]; at 33.0 µM,96% (active)
same,growth inhibition,[10]; [18],96% (active)
same,growth inhibition,[10]; at 50.0 µM,92.5% (active)
same,growth inhibition,[10]; at 100.0 µM,45%
same,growth inhibition,[11]; at 1.2 µM,-4%
same,growth inhibition,[11]; at 3.7 µM,-6%
same,growth inhibition,[11]; at 11.0 µM,98% (active)
same,growth inhibition,[11]; at 33.0 µM,96% (active)
same,growth inhibition,[11]; at 100.0 µM,88% (active)
same,growth inhibition,[12]; at 1.2 µM,-5%
same,growth inhibition,[12]; at 3.7 µM,1%
same,growth inhibition,[12]; at 11.0 µM,98% (active)
same,growth inhibition,[12]; at 33.0 µM,95% (active)
same,growth inhibition,[12]; at 100.0 µM,48%
same,growth inhibition,[13]; at 1.2 µM,-2%
same,growth inhibition,[13]; at 3.7 µM,7%
same,growth inhibition,[13]; at 11.0 µM,98% (active)
same,growth inhibition,[13]; at 33.0 µM,96% (active)
same,growth inhibition,[13]; at 100.0 µM,90% (active)
same,growth inhibition,[14]; [17],1%
same,growth inhibition,[14]; [18],95% (active)
same,growth inhibition,[14]; at 50.0 µM,95.3% (active)

# Reference: PubChem BioAssay (NCI)
